Assay results: the supplement of paper PMC10849652
Targets with a hit are over-represented here; the source holds about 7,900 in all. About 0.6% of all pairs of compound and target were hits.

Legend:
Test in all cases: log2 fold change, soluble protein after heating vs DMSO (PISA); higher = thermal stabilisation; K562 cells, 10 uM, 30 min; active = over 0.2 and 3.5 SD of the protein, either way, in both replicates (recomputed)
bafetinib = compound: Cc1ccc(NC(=O)c2ccc(CN3CC[C@H](N(C)C)C3)c(C(F)(F)F)c2)cc1Nc1nccc(-c2cncnc2)n1 [bafetinib]
Outline: (§1)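 Aliquots of K562 cells (2×10^6 cells/mL) treated with 10 μM compound for 30 min were heated for 3 min over 48°C-58°C. After pooling and extraction in PBS with 0.5% NP-40 at 4°C, soluble protein from a 21,000xg, 90 min spin was quantified by TMTpro 16plex LC-MS/MS with channel sums equalised. Thermal stability is expressed against control samples, from duplicates, as a log2 fold change.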

[1] = compound: Cc1cccc(CC(=O)N2CCc3c2ccc(-c2cn(C)c4ncnc(N)c24)c3F)n1
Outline: as §1

nilotinib = compound: Cc1cn(-c2cc(NC(=O)c3ccc(C)c(Nc4nccc(-c5cccnc5)n4)c3)cc(C(F)(F)F)c2)cn1 [nilotinib]
Outline: as §1

[2] = compound: Cc1nc(Nc2n[nH]c3c2CN(C(=O)N[C@H](CN(C)C)c2ccccc2)C3(C)C)c2sccc2n1
Outline: as §1

dasatinib = compound: Cc1nc(Nc2ncc(C(=O)Nc3c(C)cccc3Cl)s2)cc(N2CCN(CCO)CC2)n1 [dasatinib]
Outline: as §1

[3] = compound: Cc1ncc(-c2ccnc(Nc3ccc(S(C)(=O)=O)cc3)n2)n1C(C)C
Outline: as §1

[4] = compound: Cn1cc(-c2ccc3c(c2)CCN3C(=O)Cc2cccc(C(F)(F)F)c2)c2c(N)ncnc21
Outline: as §1

[5] = compound: Cn1cc(-c2ccc3nnc(C(F)(F)c4ccc5ncccc5c4)n3n2)cn1
Outline: as §1

tipifarnib = compound: Cn1cncc1[C@@](N)(c1ccc(Cl)cc1)c1ccc2c(c1)c(-c1cccc(Cl)c1)cc(=O)n2C [tipifarnib]
Outline: as §1

mubritinib = compound: FC(F)(F)c1ccc(/C=C/c2nc(COc3ccc(CCCCn4ccnn4)cc3)co2)cc1 [mubritinib]
Outline: as §1

[6] = compound: NC(=O)Nc1cc(-c2cccc(F)c2)sc1C(=O)N[C@H]1CCCNC1
Outline: as §1

[7] = compound: NC(=O)c1cnc(N[C@@H]2CCCC[C@@H]2N)nc1Nc1cccc(-n2nccn2)c1
Outline: as §1

[8] = compound: NC1(c2ccc(-c3nc4ccn5c(=O)[nH]nc5c4cc3-c3ccccc3)cc2)CCC1
Outline: as §1

[9] = compound: NCC(=O)Nc1ccc(-n2nc(C(F)(F)F)cc2-c2ccc3c(ccc4ccccc43)c2)cc1
Outline: as §1

entinostat = compound: Nc1ccccc1NC(=O)c1ccc(CNC(=O)OCc2cccnc2)cc1 [entinostat]
Outline: as §1

vorinostat = compound: O=C(CCCCCCC(=O)Nc1ccccc1)NO [vorinostat]
Outline: as §1

citarinostat = compound: O=C(CCCCCCNC(=O)c1cnc(N(c2ccccc2)c2ccccc2Cl)nc1)NO [citarinostat]
Outline: as §1

silmitasertib = compound: O=C(O)c1ccc2c(c1)nc(Nc1cccc(Cl)c1)c1ccncc12 [silmitasertib]
Outline: as §1

[10] = compound: O=C1NC(=O)C(c2cnc3ccccn23)=C1c1cn2c3c(cc(F)cc13)CN(C(=O)N1CCCCC1)CC2
Outline: as §1

[11] = compound: c1cc(OCCN2CCCCC2)cc(-c2n[nH]c3ccc(-c4nnc[nH]4)cc23)c1
Outline: as §1

Measured: log2 fold change

MSH6 (UniProt P52701)
Chain of UniProt P52701 (P52701 whole entry, looked up): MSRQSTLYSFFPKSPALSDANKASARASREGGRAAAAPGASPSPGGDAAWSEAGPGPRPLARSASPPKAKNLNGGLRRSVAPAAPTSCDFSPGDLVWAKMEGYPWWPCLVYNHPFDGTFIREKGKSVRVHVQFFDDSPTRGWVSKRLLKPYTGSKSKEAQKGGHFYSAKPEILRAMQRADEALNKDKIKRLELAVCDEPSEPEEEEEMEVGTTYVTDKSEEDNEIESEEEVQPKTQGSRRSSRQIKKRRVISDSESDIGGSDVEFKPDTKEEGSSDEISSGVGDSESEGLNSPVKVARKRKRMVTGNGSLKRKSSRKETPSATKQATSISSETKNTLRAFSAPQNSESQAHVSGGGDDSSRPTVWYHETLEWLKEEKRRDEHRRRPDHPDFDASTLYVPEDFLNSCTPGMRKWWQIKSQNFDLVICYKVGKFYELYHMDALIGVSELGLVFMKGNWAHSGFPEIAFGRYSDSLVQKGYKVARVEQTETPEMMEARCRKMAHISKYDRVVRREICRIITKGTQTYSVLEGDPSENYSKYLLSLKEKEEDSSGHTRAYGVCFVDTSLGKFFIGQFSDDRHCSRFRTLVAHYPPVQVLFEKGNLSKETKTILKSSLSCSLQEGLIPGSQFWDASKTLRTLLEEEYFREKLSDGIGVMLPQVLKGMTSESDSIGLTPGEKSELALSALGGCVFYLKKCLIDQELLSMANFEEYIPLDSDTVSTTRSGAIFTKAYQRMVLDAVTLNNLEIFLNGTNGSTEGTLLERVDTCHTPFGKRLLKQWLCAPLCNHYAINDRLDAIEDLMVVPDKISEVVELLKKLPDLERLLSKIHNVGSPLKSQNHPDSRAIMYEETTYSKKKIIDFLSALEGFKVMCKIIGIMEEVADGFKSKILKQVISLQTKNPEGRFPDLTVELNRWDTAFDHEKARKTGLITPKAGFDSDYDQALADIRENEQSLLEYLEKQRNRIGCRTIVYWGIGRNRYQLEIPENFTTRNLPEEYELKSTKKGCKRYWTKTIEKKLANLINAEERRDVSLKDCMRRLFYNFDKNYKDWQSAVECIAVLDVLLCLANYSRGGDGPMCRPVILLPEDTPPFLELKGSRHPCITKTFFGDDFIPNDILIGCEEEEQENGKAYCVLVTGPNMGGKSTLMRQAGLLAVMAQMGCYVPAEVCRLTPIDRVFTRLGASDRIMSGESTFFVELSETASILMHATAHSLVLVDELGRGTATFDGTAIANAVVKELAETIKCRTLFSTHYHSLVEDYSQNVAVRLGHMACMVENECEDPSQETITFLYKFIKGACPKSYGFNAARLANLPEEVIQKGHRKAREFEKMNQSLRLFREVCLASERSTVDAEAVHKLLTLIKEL
inactive: bafetinib -0.019 | [1] 0.101 | nilotinib -0.116 | [2] -0.179 | dasatinib -0.325 | [3] -0.1 | [4] 0.139 | [5] 0.167 | tipifarnib -0.174 | mubritinib 0 | [6] -0.033 | [7] -0.091 | [8] -0.213 | [9] -0.191 | entinostat 0.229 | vorinostat 0.273 | citarinostat 0.347 | silmitasertib 0.14 | [10] -0.169 | [11] 0.097

MRPL50 (UniProt Q8N5N7)
inactive: bafetinib -0.079 | [1] -0.035 | nilotinib 0.008 | [2] 0.114 | dasatinib 0.183 | [3] -0.064 | [4] 0.022 | [5] 0.117 | tipifarnib -0.163 | mubritinib -0.039 | [6] 0.024 | [7] 0.154 | [8] 0.035 | [9] 0.074 | entinostat 0.059 | vorinostat -0.102 | citarinostat 0.051 | silmitasertib 0.006 | [10] -0.078 | [11] -0.078

OSTC (UniProt Q9NRP0)
Chain of UniProt Q9NRP0 (Q9NRP0 whole entry, looked up): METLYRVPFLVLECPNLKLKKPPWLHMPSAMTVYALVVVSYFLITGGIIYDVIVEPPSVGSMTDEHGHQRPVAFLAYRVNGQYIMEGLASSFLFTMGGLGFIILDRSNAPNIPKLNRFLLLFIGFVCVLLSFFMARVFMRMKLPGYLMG
inactive: bafetinib -0.137 | [1] 0.027 | nilotinib -0.047 | [2] -0.013 | dasatinib -0.059 | [3] -0.029 | [4] 0.057 | [5] 0.069 | tipifarnib -0.013 | mubritinib 0.044 | [6] -0.062 | [7] 0.028 | [8] -0.107 | [9] -0.134 | entinostat 0.039 | vorinostat -0.001 | citarinostat 0.074 | silmitasertib -0.011 | [10] 0.05 | [11] -0.067

NUP210 (UniProt Q8TEM1)
Chain of UniProt Q8TEM1 (Q8TEM1 whole entry, looked up): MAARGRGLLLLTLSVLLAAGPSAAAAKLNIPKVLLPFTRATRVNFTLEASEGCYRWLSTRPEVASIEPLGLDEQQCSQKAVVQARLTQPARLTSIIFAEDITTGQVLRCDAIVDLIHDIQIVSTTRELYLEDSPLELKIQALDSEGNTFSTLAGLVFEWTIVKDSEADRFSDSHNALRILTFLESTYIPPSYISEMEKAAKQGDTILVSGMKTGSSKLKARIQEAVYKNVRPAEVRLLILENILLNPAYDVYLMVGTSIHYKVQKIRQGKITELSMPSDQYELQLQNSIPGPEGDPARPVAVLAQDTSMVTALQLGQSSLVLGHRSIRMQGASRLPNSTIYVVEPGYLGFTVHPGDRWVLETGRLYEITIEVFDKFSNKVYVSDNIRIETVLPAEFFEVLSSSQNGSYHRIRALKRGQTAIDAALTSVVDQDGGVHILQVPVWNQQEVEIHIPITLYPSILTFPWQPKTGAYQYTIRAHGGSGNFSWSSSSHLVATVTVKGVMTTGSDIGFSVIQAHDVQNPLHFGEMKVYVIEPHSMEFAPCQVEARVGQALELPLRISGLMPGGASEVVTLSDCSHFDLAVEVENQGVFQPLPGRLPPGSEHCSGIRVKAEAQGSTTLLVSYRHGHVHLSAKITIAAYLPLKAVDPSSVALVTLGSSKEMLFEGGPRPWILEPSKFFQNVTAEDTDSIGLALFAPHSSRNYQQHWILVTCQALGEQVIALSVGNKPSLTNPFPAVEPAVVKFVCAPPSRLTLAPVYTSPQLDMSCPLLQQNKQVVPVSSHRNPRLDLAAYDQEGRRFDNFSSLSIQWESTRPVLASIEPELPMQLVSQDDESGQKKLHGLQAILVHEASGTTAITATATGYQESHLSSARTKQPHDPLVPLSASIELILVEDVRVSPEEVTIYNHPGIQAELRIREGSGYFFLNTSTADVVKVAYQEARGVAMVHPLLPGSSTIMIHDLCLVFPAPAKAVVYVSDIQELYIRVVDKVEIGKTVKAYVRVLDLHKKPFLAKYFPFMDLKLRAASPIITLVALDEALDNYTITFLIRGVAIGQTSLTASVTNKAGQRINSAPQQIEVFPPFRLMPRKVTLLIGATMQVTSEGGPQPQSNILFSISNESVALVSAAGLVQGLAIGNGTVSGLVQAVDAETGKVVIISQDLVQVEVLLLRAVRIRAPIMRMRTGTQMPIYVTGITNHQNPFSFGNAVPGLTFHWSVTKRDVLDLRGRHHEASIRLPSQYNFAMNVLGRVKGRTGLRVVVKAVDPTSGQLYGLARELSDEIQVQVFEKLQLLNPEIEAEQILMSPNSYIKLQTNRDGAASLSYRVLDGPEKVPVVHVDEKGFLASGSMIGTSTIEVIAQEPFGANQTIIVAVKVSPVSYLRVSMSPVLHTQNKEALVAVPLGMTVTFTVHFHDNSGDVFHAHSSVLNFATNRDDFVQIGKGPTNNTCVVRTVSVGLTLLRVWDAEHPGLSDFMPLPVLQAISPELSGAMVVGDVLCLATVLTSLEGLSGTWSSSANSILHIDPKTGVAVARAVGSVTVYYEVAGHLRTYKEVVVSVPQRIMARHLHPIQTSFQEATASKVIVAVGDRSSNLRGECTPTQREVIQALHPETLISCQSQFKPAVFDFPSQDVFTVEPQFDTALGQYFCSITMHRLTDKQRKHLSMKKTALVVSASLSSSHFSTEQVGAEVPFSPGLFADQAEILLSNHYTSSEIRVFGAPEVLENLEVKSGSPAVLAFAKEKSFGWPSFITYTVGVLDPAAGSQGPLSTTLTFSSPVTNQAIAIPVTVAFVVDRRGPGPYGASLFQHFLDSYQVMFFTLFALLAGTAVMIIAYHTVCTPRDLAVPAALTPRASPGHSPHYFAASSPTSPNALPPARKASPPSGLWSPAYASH
inactive: bafetinib -0.178 | [1] 0.053 | nilotinib -0.125 | [2] -0.009 | dasatinib -0.118 | [3] -0.038 | [4] 0.055 | [5] 0 | tipifarnib -0.039 | mubritinib 0.034 | [6] 0.022 | [7] -0.173 | [8] -0.19 | [9] -0.126 | entinostat 0.047 | vorinostat 0.054 | citarinostat 0.022 | silmitasertib -0.033 | [10] -0.004 | [11] -0.023

NPC1 (UniProt O15118)
inactive: [1] -0.02 | nilotinib 0.024 | [2] -0.017 | dasatinib -0.001 | [3] 0.05 | [4] 0.004 | [5] 0.012 | tipifarnib 0.038 | mubritinib -0.027 | [6] 0.002 | [7] 0.039 | [8] -0.196 | [9] -0.017 | entinostat -0.049 | vorinostat 0.004 | citarinostat 0.017 | silmitasertib 0.031 | [10] 0.027 | [11] -0.106
active: bafetinib -0.211

NARS2 (UniProt Q96I59)
inactive: bafetinib -0.108 | [1] 0.034 | nilotinib -0.063 | [2] 0.069 | dasatinib -0.05 | [3] 0.005 | [4] 0.084 | [5] 0.047 | tipifarnib -0.004 | mubritinib -0.009 | [6] -0.05 | [7] 0.057 | [8] -0.142 | [9] -0.02 | entinostat 0.012 | vorinostat 0 | citarinostat 0.043 | silmitasertib -0.04 | [10] -0.064 | [11] -0.026

NDUFAF6 (UniProt Q330K2)
Chain of UniProt Q330K2 (Q330K2 whole entry, looked up): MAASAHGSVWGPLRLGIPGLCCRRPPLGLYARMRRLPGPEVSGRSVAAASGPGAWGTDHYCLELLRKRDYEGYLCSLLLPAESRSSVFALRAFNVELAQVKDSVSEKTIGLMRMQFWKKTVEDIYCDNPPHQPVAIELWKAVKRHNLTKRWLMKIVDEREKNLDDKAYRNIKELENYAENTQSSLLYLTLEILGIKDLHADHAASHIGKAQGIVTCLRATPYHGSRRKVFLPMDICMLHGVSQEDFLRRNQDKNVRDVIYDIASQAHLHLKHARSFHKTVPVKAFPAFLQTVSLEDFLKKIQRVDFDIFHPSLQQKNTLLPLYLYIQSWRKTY
inactive: bafetinib -0.178 | [1] 0.014 | nilotinib 0.01 | [2] -0.096 | dasatinib -0.064 | [3] 0.017 | [4] 0.01 | [5] 0 | tipifarnib -0.11 | mubritinib 0.028 | [6] 0 | [7] -0.152 | [8] -0.291 | [9] 0 | entinostat 0.026 | vorinostat 0.122 | citarinostat 0.086 | silmitasertib -0.02 | [10] -0.065 | [11] -0.031

NELFA (UniProt Q9H3P2)
inactive: bafetinib -0.145 | [1] 0.027 | nilotinib 0.032 | [2] -0.311 | dasatinib -0.112 | [3] -0.152 | [4] 0.015 | [5] 0.018 | tipifarnib -0.141 | mubritinib -0.034 | [6] 0.038 | [7] -0.016 | [8] 0.142 | [9] -0.245 | entinostat 0.002 | vorinostat 0.061 | citarinostat -0.169 | silmitasertib 0.065 | [10] -0.183 | [11] 0.002

OSTM1 (UniProt Q86WC4)
inactive: bafetinib -0.208 | [1] 0.091 | nilotinib 0.044 | [2] 0.017 | dasatinib -0.086 | [3] -0.068 | [4] 0.076 | [5] 0.029 | tipifarnib 0.008 | mubritinib -0.048 | [6] -0.035 | [7] -0.029 | [9] 0.003 | entinostat 0.006 | vorinostat 0.072 | citarinostat 0.064 | silmitasertib 0.034 | [10] -0.037 | [11] -0.037
active: [8] -0.319

NEMP1 (UniProt O14524)
Chain of UniProt O14524 (O14524 whole entry, looked up): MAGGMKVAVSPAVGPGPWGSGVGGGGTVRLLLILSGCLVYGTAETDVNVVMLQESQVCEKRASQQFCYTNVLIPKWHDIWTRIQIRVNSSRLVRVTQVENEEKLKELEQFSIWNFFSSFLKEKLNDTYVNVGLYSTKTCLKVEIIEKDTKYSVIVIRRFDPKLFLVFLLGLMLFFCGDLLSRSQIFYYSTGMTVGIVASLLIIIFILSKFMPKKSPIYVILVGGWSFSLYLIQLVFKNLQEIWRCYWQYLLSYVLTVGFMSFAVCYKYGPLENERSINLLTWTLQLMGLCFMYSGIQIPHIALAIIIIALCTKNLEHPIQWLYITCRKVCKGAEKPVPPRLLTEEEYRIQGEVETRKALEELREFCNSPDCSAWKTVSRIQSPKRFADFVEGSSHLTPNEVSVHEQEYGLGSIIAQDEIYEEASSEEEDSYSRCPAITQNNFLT
inactive: bafetinib -0.147 | [1] 0.065 | nilotinib -0.186 | [2] 0.004 | dasatinib -0.009 | [3] 0.003 | [4] -0.007 | [5] -0.025 | tipifarnib 0 | mubritinib 0.036 | [6] -0.007 | [7] -0.204 | [8] -0.078 | [9] -0.181 | entinostat 0.028 | vorinostat 0.078 | citarinostat 0.026 | silmitasertib -0.019 | [10] -0.029 | [11] -0.113

PAFAH1B3 (UniProt Q15102)
Chain of UniProt Q15102 (Q15102 whole entry, looked up): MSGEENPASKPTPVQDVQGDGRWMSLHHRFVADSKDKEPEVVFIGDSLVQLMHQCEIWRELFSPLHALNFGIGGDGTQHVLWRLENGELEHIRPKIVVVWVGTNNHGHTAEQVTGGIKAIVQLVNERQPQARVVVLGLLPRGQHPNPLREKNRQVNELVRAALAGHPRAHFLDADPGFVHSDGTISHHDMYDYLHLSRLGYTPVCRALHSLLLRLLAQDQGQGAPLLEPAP
inactive: bafetinib 0.003 | [1] 0.058 | nilotinib 0.008 | [2] -0.031 | dasatinib -0.065 | [3] -0.011 | [4] 0.192 | [5] 0.039 | tipifarnib -0.163 | mubritinib 0.075 | [6] -0.036 | [7] -0.012 | [8] -0.066 | [9] -0.019 | entinostat 0.057 | vorinostat 0.043 | citarinostat -0.045 | silmitasertib -0.045 | [10] -0.108 | [11] -0.028

NELFB isoform 2 (UniProt Q8WX92)
Chain of UniProt Q8WX92 (Q8WX92 whole entry, looked up): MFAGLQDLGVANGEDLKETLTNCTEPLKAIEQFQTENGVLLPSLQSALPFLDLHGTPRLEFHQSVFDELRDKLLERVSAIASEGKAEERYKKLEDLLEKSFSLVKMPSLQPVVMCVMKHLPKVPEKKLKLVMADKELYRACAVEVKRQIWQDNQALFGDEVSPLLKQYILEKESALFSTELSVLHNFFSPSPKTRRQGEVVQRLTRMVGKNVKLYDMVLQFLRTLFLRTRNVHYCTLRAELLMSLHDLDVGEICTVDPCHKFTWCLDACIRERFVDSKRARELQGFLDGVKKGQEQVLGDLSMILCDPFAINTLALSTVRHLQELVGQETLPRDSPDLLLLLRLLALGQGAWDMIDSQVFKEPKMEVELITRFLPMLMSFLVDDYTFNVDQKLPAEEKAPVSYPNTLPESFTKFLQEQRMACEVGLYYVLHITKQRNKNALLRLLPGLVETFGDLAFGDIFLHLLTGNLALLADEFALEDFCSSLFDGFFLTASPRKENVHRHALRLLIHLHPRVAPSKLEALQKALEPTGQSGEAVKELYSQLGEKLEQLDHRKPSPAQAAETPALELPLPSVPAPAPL
inactive: bafetinib -0.088 | [1] 0.046 | nilotinib -0.135 | [2] -0.123 | dasatinib -0.189 | [3] 0.05 | [4] 0.032 | [5] 0.014 | tipifarnib -0.081 | mubritinib 0.03 | [6] -0.021 | [7] -0.016 | [8] -0.074 | [9] -0.107 | entinostat 0.062 | vorinostat 0.059 | citarinostat 0.102 | silmitasertib 0.021 | [10] -0.086 | [11] -0.001

MTOR (UniProt P42345)
inactive: bafetinib -0.018 | [1] 0.014 | nilotinib -0.158 | [2] 0.068 | dasatinib -0.166 | [3] -0.069 | [4] 0.004 | [5] 0.037 | tipifarnib -0.12 | mubritinib 0.068 | [6] -0.016 | [7] -0.102 | [9] -0.111 | entinostat 0.042 | vorinostat 0.049 | citarinostat 0.035 | silmitasertib 0.102 | [10] -0.065 | [11] -0.004
active: [8] -0.315

NDUFS4 (UniProt O43181)
inactive: bafetinib -0.083 | [1] 0.017 | nilotinib 0.039 | [2] 0.015 | dasatinib 0.087 | [3] -0.047 | [4] 0.025 | [5] -0.049 | tipifarnib 0.202 | mubritinib 0.058 | [6] -0.015 | [7] 0.026 | [8] 0.005 | [9] 0.053 | entinostat -0.095 | vorinostat -0.058 | citarinostat -0.069 | silmitasertib 0.03 | [10] 0.007 | [11] -0.039

MRPS17 (UniProt Q9Y2R5)
inactive: bafetinib 0.264 | [1] -0.01 | nilotinib -0.314 | [2] 0.067 | dasatinib -0.122 | [3] -0.012 | [4] -0.052 | [5] 0.035 | tipifarnib -0.088 | mubritinib 0.179 | [6] -0.035 | [7] 0.091 | [8] -0.138 | [9] -0.018 | entinostat -0.027 | vorinostat 0.191 | citarinostat 0.05 | silmitasertib -0.051 | [10] -0.047 | [11] 0.02

MND1 (UniProt Q9BWT6)
inactive: bafetinib -0.168 | [1] 0.042 | nilotinib 0.032 | [2] 0.003 | dasatinib -0.037 | [3] -0.015 | [4] -0.056 | [5] -0.132 | tipifarnib 0.04 | mubritinib 0.043 | [6] -0.024 | [7] -0.012 | [8] -0.118 | [9] -0.119 | entinostat 0.041 | vorinostat -0.11 | citarinostat -0.033 | silmitasertib -0.014 | [10] -0.042 | [11] -0.146
